# Bioassay records as filed in PubChem BioAssay.
# SNCA expr inh = inhibitors of alpha-synuclein (SNCA) gene expression. Potency, µM (highest dose often 57.2 µM), for inactives: top-dose activity change, negative = inhibition, most hits filed as inhibitors. AID 1671194. HEK-293 SNCA-luciferase knock-in, luminescence, 24 h. 0.17% of 140,000 active;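 further: plate controls were DMSO cells for no effect and cell-free wells for full effect; nearly all actives have a fitted effect of over 45% in size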
# HEK293 viab = reduces viability of HEK-293 SNCA reporter cells; HEK-293-SNCA-luc viability, GF-AFC fluorescence, 24 h; 0.12% of 150,000 active; Potency, µM (top dose mostly 57.1 µM), without a hit: at the highest dose activity change, negative = cytotoxicity, hits mostly cytotoxic;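 further: 0% = DMSO-treated cells and -100% = medium-only wells without cells; nearly all actives have a fitted effect of over 30% in size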
#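 Cytotoxicity counterscreen: after 24 h compound treatment of genome-edited SNCA-luciferase HEK-293 cells, live-cell protease substrate GF-AFC read by fluorescence after 30 min; activity scaled between DMSO (0%) and medium-only (-100%), curves Hill-fitted.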
# HEK293 tox = cytotoxic compounds in HEK 293 cells | HEK 293 viability, ATP luminescence (CellTiter-Glo), 48-72 h | Potency, µM (highest dose often 115 µM), for inactives: at the top dose activity change, negative = cytotoxicity, actives largely listed as inhibitors | 6.6% of 94,000 active | AID 1345083; further: on the % scale 0 is the no-effect control and ±100 the full control effect; nearly all actives have a fitted effect of over 60% in size
#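 HEK 293 cells seeded at 250 cells/well were exposed to compound for 48 or 72 hr at 37 degree Celsius. Viability taken as ATP content by CellTiter-Glo luminescence.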
# FLuc inh-1 = Photinus pyralis luciferase inhibition. P08659. 2.5% of 76,000 active. Potency, µM (doses to about 115 µM), usual class: inhibitors. AID 1347043. purified P. pyralis luciferase, luminescence, biochemical; further: on the % scale 0 is the no-effect control and ±100 the full control effect; nearly all actives have a fitted effect of over 65% in size
#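 Purified 10nM P. pyralis luciferase with 10uM D-luciferin and 10uM ATP in 50mM Tris acetate pH 7.5, 10mM Mg acetate, 0.01% Tween-20, 0.05% BSA. qHTS titration; luminescence read by CCD imager.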
# hNpr1 antagonist = blocks ANP-stimulated signaling of human Npr1 receptor; P16066; HEK293 hNpr1 GloSensor cGMP, ANP-stimulated luminescence; Potency, µM (titrated, usually from 46.3 µM), inactives show top-dose activity change, negative = inhibition, most hits filed as inhibitors; 1.6% of 76,000 active; calls by dose curve; further: on the % scale 0 is the no-effect control and ±100 the full control effect; nearly all actives have a fitted effect of over 60% in size
# Target sequence (P16066 whole entry, looked up): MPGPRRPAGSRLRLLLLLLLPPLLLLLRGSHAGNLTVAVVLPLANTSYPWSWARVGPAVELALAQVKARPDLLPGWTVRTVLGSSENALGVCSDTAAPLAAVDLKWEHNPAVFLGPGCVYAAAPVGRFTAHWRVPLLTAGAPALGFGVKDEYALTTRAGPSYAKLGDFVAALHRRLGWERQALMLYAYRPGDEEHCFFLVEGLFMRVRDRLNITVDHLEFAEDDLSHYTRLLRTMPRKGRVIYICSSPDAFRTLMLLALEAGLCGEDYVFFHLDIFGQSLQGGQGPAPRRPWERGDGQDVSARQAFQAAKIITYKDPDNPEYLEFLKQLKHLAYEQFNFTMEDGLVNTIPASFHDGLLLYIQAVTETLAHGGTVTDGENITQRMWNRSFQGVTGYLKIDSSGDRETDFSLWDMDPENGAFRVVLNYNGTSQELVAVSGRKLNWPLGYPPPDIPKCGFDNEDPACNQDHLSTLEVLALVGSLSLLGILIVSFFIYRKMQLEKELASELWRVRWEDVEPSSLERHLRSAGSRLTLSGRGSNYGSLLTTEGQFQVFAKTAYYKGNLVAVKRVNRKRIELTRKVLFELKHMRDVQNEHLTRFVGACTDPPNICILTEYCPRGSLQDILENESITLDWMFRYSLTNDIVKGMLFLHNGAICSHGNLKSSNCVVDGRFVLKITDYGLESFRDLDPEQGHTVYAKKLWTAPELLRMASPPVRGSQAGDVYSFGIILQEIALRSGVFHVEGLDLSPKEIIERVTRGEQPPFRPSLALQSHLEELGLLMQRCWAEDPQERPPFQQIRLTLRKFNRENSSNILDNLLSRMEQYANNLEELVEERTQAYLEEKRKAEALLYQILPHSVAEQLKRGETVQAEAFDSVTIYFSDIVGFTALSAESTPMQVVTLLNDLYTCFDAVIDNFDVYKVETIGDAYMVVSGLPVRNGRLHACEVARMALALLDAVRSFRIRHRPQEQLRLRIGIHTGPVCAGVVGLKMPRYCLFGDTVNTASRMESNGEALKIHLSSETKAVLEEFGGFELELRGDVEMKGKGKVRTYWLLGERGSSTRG
#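 HEK293 cells stably expressing human Npr1 and cGMP GloSensor pGS-40F, loaded 2 h with 2% GloSensor reagent, given compound 30 min at room temperature. Luminescence read before and 20 min after 0.1 nM hNppA.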
# 3T3 cytotox = cytotoxic compounds in NIH 3T3 cells. 4.3% of 94,000 active. Potency, µM (doses to about 96.7 µM), for inactives: at the top dose activity change, negative = cytotoxicity, most hits filed as inhibitors. NIH 3T3 viability, CellTiter-Glo ATP luminescence, 48-72 h. AID 1345082; further: on the % scale 0 is the no-effect control and ±100 the full control effect; nearly all actives have a fitted effect of over 55% in size
#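 Cells were seeded at 400 per well, treated with pin-transferred compound, and kept 48 or 72 hr at 37 °C before CellTiter-Glo addition and luminescence imaging of cellular ATP.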
# FLuc SDR -ATP = firefly luciferase binding stabilization, ATP absent. shares compounds with FLuc inh-1. Purified FLuc-C-HiBiT, Nano-Glo HiBiT luminescence, no ATP. Potency, µM (doses to about 32.7 µM), without a hit: at the top dose activation (signal gain), usual class: activators. 7.8% of 1,300 active; further: nearly all actives have a fitted effect of over 55% in size
# FLuc SDR ATP = stabilizes firefly luciferase with ATP present; Potency, µM (titrated, usually from 32.7 µM), for the others: top-dose activation (gain of signal), most hits filed as activators; shares compounds with FLuc inh-1; 8.7% of 1,300 active; purified FLuc-C-HiBiT + ATP, HiBiT complementation luminescence;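 further: signal reports ligand binding via conformational change of the enzyme rather than luciferase catalysis; % of control where 0% means no effect; nearly all actives have a fitted effect of over 55% in size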
# FLuc inh-2 = firefly luciferase enzyme inhibition. Potency, µM (titrated, usually from 32.7 µM), for inactives: top-dose activity change, negative = inhibition, actives largely listed as inhibitors. 42% of 1,300 active. shares compounds with FLuc inh-1. purified FLuc-C-HiBiT enzyme, luciferin luminescence. AID 1963320; further: on the % scale 0 is the no-effect control and ±100 the full control effect; nearly all actives have a fitted effect of over 70% in size
# * marks the source's active call; other numbers are inactive results; i = inactive; ? = inconclusive; nt = no result shown; [ ] = another dose, or the depositor's remark. Most compounds without a hit are left out; they make up all but 7.2% or so of the library. Unless noted, the call rests on the fitted dose curve; in most records, active means well fitted curve in the direction sought with a large enough effect; inconclusive means small, poorly fitted or top-dose-only effect, or another doubt; inactive means no such curve, though single readings can be large; an effect the other way counts as inactive or inconclusive. Potency means the concentration at half of the fitted maximal effect.
SMILES,SNCA expr inh,HEK293 viab,HEK293 tox,FLuc inh-1,hNpr1 antagonist,3T3 cytotox,FLuc SDR -ATP,FLuc SDR ATP,FLuc inh-2
COc1ccc(-c2cn3nc(SCC(=O)Nc4ccccc4F)ccc3n2)cc1,13%,-3%,nt,nt,nt,nt,?,17%,?
Cc1ccc(-n2nc(C)c([C@@H]3C=C[C@@H](NC(=O)NCc4ccccc4)C3)c2C)cc1Cl,52%[87.6 µM],-3%[87.6 µM],-23%[172 µM],7.9µM*,?,?,19%[49.3 µM],?,?
Cc1ccc(-n2ncc3c(N(C)Cc4ccccc4)ncnc32)cc1,-66%,-2%,nt,nt,nt,nt,?,?,1.6µM*
CN1C(=O)C(CC(=O)N(C)C2CCNCC2)(Cc2ccccc2)c2ccccc21 (configuration not stated),1%,-6%,-7%,i,5%,3%,nt,nt,nt
CCS(=O)(=O)N(C1CC1)C1CCOC2(CCN(C(=O)CCCc3ccccc3)CC2)C1 (configuration not stated),10%,7%,?,i,-19%,-13%,nt,nt,nt
O=C(COC(=O)c1cc(-c2cccs2)nc2ccccc12)c1ccc(Br)cc1,24%,2%,nt,nt,nt,nt,14%,8%,-18%
Cc1cn2nc(C(=O)NCCc3ccccc3)cc2c(=O)[nH]1,16%,8%,-2%,10µM*,-21%,4%,?,?,?
CCCNc1cc(N2CCC(CCC(=O)Nc3ccc4c(c3)OCCO4)CC2)ncn1,?,0%,-26%,11µM*,?,-19%,28%,?,9.9µM*
Cc1noc(C)c1C(=O)N1Cc2ccccc2CC2(CCN(CC3CCNCC3)C2)C1 (configuration not stated),-19%,7%,i,nt,nt,i,nt,nt,nt
Nc1nc(N2CCC3(CC2)NC(=O)CC3C(=O)O)c2[nH]cnc2n1 (configuration not stated),-7%,0%,i,i,2%,-3%,13%,9%,4%
COc1ccc(C(=O)N[C@@H]2CN(Cc3cccc(OC)c3)CCC[C@H]2O)cc1,-3%[87.6 µM],-19%[87.6 µM],-26%[172 µM],i,-2%[70.6 µM],-23%[174 µM],nt,nt,nt
COc1ccccc1-c1nc(-c2ccc(C(=O)O)cc2)no1,nt,nt,nt,nt,nt,nt,16%,2.2µM*,2µM*
Cc1ccc(C(=O)Nc2ccc3oc(-c4ccccc4C)nc3c2)cc1,51%,-1%,nt,nt,nt,nt,14%,9%,-1%
O=C(Nc1c(C(=O)Nc2ccc(F)cc2)oc2ccccc12)c1cc2ccccc2o1,27%,13%,nt,nt,nt,nt,22%,14%,7.9µM*
O=C(NC1CC1)C1CCc2nnc(C3CC3)n21 (configuration not stated),-17%[87.6 µM],1%[87.6 µM],i,nt,nt,i,nt,nt,nt
CCn1cc(-c2ccc(OC)cc2)cc1C(=O)O,35%,5%,?,25µM*,-3%,-23%,16%,14%,?
COc1ccc(NC(=O)c2cc3n(n2)CC(c2ccc(Cl)cc2)OC3)cc1 (configuration not stated),-1%,1%,?,?,?,?,nt,nt,nt
O=C(NCCCc1ccccc1)c1cc(-c2cccc(C(F)(F)F)c2)c2cccn2n1,?,-5%,?,nt,nt,?,nt,nt,nt
O=C(CN1C(=O)C(c2ccccc2)=NC12CCCC2)NCc1ccccc1,-26%,-9%[12.5 µM],?,i,-8%,-11%,nt,nt,nt
COCC1CCN(c2ccc(-c3nc(-c4ccccc4C)no3)cn2)C1 (configuration not stated),54%,7%,?,14µM*,?,-25%,14%,16%,?
